Source: PubChem BioAssay (NCATS)
Values joined by “and” are separate entries in the source; they are usually repeats but may differ in a detail not shown here. Equal values may be shown once. Results filed as inconclusive are left out. Active and inactive are the calls of the source. The call rests on the fitted dose curve; in most records, active means well fitted curve in the direction sought with a large enough effect; inconclusive means small, poorly fitted or top-dose-only effect, or another doubt; inactive means no such curve, though single readings can be large; an effect the other way counts as inactive or inconclusive.

Legend:
[1] = target: Cellular tumor antigen p53 (Homo sapiens) (UniProt P04637); assay: Primary qHTS for small molecule compounds that upregulate eGFP-tagged delta133p53alpha (in N-terminal) cells. (AID 2060322); conditions: NCI-H358 eGFP-delta133p53alpha fluorescence, 24 h; activation: stronger effect = higher value;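 further: series mostly up to about 56 µM; 0% = DMSO vehicle and 100% = reference activator; nearly all actives have a fitted effect of over 75% in size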
In short: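 NCI-H358 cells pre-induced 24 h with 10 ng/ml doxycycline to express N-terminal eGFP-delta133p53alpha, then dosed 24 h at 37C without doxycycline; fixed, Hoechst-stained, GFP intensity by laser scanning cytometry, normalized to DMSO (0%) and 57.5 uM 5-azacytidine (100%).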

[2] = target: Aldehyde dehydrogenase, mitochondrial (Homo sapiens) (UniProt P05091); assay: qHTS for Inhibitors of the Aldehyde Dehydrogenase Family (ALDH2) Primary screen (AID 2061308);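 further: plate controls were vehicle for no effect and reference inhibitor for full effect; nearly all actives have a fitted effect of over 55% in size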
[3] = target: Retinaldehyde dehydrogenase 3 (Homo sapiens) (UniProt P47895); assay: qHTS for Inhibitors of the Aldehyde Dehydrogenase Family (ALDH1A3) Primary screen (AID 2061315);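 further: plate controls were DMSO vehicle for no effect and reference inhibitor for full effect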
[4] = BET inhibitor-based combinations targeting novel dependencies in MECOM-rearranged (r) AML: SET-2 cell line (AID 2202231); conditions: SET-2 AML cells viability, CellTiter-Glo luminescence, 48 h; viability: stronger effect = lower value, concentration not given here; further: nearly all actives have a fitted effect of over 35% in size; further: potency means the concentration at half of the fitted maximal effect;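 on viability: plate controls were DMSO treated cells for no effect and wells without cells for full effect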
In short: (§1)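 Luminescent ATP readout (CellTiter-Glo) after 48 hr drug exposure gives viability. Curves span 11 concentrations and are normalized to DMSO and empty wells. Activity is reported as area under the curve and its Z-transform within each cell line.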

[5] = BET inhibitor-based combinations targeting novel dependencies in MECOM-rearranged (r) AML: OCI-AML3 cell line (AID 2202232); conditions: Potency: OCI-AML3 viability; further: nearly all actives have a fitted effect of over 35% in size; further: potency means the concentration at half of the fitted maximal effect
In short: as §1

[6] = BET inhibitor-based combinations targeting novel dependencies in MECOM-rearranged (r) AML: UCSD-AML1 cell line (AID 2202235); further: nearly all actives have a fitted effect of over 40% in size; further: potency means the concentration at half of the fitted maximal effect
In short: (§2)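 Luminescent ATP readout (CellTiter-Glo, 15 min at room temperature) after 48 hr drug exposure gave viability. Dose-response curves, normalized to DMSO and empty-well controls, were summarized as area under the curve and its mean-centred Z-score.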

[7] = BET inhibitor-based combinations targeting novel dependencies in MECOM-rearranged (r) AML: AML-194 cell line (AID 2202237; further: nearly all actives have a fitted effect of over 40% in size; further: potency means the concentration at half of the fitted maximal effect)
In short: as §1

[8] = BET inhibitor-based combinations targeting novel dependencies in MECOM-rearranged (r) AML: HNT-34 cell line (AID 2202234); further: nearly all actives have a fitted effect of over 35% in size; further: potency means the concentration at half of the fitted maximal effect
In short: as §2

[9] = BET inhibitor-based combinations targeting novel dependencies in MECOM-rearranged (r) AML: MV-4-11 cell line (AID 2202233); further: nearly all actives have a fitted effect of over 45% in size; further: potency means the concentration at half of the fitted maximal effect
In short: as §2

[10] = BET inhibitor-based combinations targeting novel dependencies in MECOM-rearranged (r) AML: AML-191 cell line (AID 2202236; further: nearly all actives have a fitted effect of over 35% in size; further: potency means the concentration at half of the fitted maximal effect)
In short: as §1

Cellular tumor antigen p53 (Homo sapiens), sequence (P04637 whole entry, looked up): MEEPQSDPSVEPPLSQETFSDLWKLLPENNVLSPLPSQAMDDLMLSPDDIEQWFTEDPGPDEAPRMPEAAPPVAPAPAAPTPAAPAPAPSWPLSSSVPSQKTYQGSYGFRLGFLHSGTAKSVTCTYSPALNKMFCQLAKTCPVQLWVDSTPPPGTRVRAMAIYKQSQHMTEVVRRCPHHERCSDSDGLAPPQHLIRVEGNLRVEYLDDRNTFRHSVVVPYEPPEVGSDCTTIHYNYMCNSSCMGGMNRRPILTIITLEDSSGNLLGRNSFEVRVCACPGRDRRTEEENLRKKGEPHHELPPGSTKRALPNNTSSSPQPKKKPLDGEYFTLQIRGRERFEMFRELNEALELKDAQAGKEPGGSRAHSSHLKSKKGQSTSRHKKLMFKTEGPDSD

Cc1cnc(-c2cnc(NCCNc3ccc(C#N)cn3)nc2-c2ccc(Cl)cc2Cl)[nH]1
active: Potency [4] 14.8 µM
inactive: activation [1] 9% | Potency [2] | Potency [3] | Potency [5] | Potency [6] | Potency [7]

Cc1nc([C@](C)(O)CO)sc1-c1cnc(N)c(O[C@H](C)c2cc(F)ccc2-n2nccn2)c1
inactive: activation [1] -10.7% | Potency [2] | Potency [3]
active: Potency [4] 10.5 µM | Potency [5] 0.742 µM | Potency [8] 11.8 µM | Potency [6] 1.32 µM | Potency [7] 1.18 µM

NC(=O)c1ccc(N(C(N)=O)c2c(F)cccc2F)nc1-c1ccc(F)cc1F
inactive: activation [1] 24.3% and 1.79% | Potency [2] | Potency [3] | viability [4] 106% | Potency [9] | Potency [8] | Potency [6] | Potency [10] | Potency [7]

O=C(NC1CCOCC1)c1ccc(-c2cc(-c3cn[nH]c3-c3ccccn3)ccn2)cc1
inactive: activation [1] 37.2% and 4.46% | Potency [2] | Potency [3] | viability [4] 101% | Potency [5] | Potency [6] | Potency [10] | Potency [7]

CC1=C(C(=O)Nc2cc3cn[nH]c3cc2F)C(c2ccc(C(F)(F)F)cc2)CC(=O)N1 (stereo not given)
active: Potency [5] 2.95 µM
inactive: activation [1] -14.3% and -24.1% | Potency [2] | Potency [3] | viability [4] 110% | Potency [7]

CNc1nc(Nc2ccc(C(=O)N3CCOCC3)cc2OC)ncc1Cl
inactive: activation [1] -0.44% and -2.68% | Potency [2] | Potency [3] | viability [4] 93.5% | Potency [5] | Potency [10] | Potency [7]

COc1ncc(-c2ccc3c(Nc4cc(Oc5cc(F)cc(F)c5)cc(C(=O)O)c4)c(S(=O)(=O)NC4CC4)cnc3c2)c(OC)n1
inactive: activation [1] -3.34% | Potency [2] | Potency [3] | viability [4] 110% | Potency [5] | Potency [8] | Potency [6] | Potency [10] | Potency [7]

CCNC(=O)[C@H]1O[C@@H](n2cnc3c(N)nc(NCCc4ccc(CCC(=O)O)cc4)nc32)[C@H](O)[C@@H]1O
inactive: activation [1] -4.46% | Potency [2] | Potency [3] | viability [4] 115% | Potency [5] | Potency [8] | Potency [6] | Potency [10] | Potency [7]

Nc1ccc(/C=C/C(=O)NCc2cc3cc(-c4ccc(C(=O)N5CCC(F)(F)CC5)cc4)cc(-c4ccc(F)cc4)c3o2)cn1
active: Potency [9] 2.35 µM | Potency [8] 0.742 µM | Potency [6] 1.18 µM | Potency [7] 18.6 µM
inactive: activation [1] -7% | Potency [2] | Potency [3] | viability [4] 104%

O=C(NCc1cccc(O)c1)Nc1nc(-c2ccncc2)cs1
inactive: activation [1] 6.25% | Potency [2] | Potency [3] | viability [4] 92.2%
active: Potency [9] 9.34 µM

COc1ccc(C2(C#N)CCC(C(=O)O)CC2)cc1OC1CCCC1 (stereo not given)
inactive: activation [1] -6.96% and -15.7% | Potency [2] | Potency [3] | viability [4] 119% | Potency [5] | Potency [8] | Potency [6] | Potency [10] | Potency [7]

CC(C)S(=O)(=O)c1ccc2nccc(Nc3ccc4scnc4c3)c2c1
active: Potency [8] 10.5 µM
inactive: activation [1] -14.3% | Potency [2] | Potency [3] | viability [4] 95.8% | Potency [5] | Potency [10] | Potency [7]

CC[C@H](C)C(=O)O[C@H]1C[C@@H](C)C=C2C=C[C@H](C)[C@H](CC[C@@H]3C[C@@H](O)CC(=O)O3)[C@H]21
inactive: activation [1] -14.1% and 11.5% and 5.34% | Potency [2] | Potency [3] | viability [4] 109% | Potency [7]
active: Potency [9] 10.5 µM | Potency [8] 5.9 µM | Potency [6] 9.34 µM | Potency [10] 10.5 µM

C[C@@H]1CN(Cc2ccc(F)cc2)[C@@H](C)CN1C(=O)c1cc2c(C(=O)C(=O)N(C)C)cn(C)c2cc1Cl
inactive: activation [1] 10.3% and -3.57% | Potency [2] | Potency [3] | viability [4] 94.6% | Potency [5] | Potency [6] | Potency [7]

Cn1c(=O)n(-c2ccc(C(C)(C)C#N)cc2)c2c3cc(-c4cnc5ccccc5c4)ccc3ncc21
inactive: activation [1] 13% and 27.3% | Potency [2] | Potency [3]
active: Potency [4] 0.17 µM | Potency [9] 0.17 µM | Potency [8] 0.135 µM | Potency [6] 0.0428 µM | Potency [10] 0.0428 µM

CCC(C)n1ncn(-c2ccc(N3CCN(c4ccc(OC[C@H]5CO[C@](Cn6cncn6)(c6ccc(Cl)cc6Cl)O5)cc4)CC3)cc2)c1=O (stereo not given in full)
inactive: activation [1] 10% and -7.18% and -11.6% | Potency [2] | Potency [3] | viability [4] 101% | Potency [8] | Potency [6] | Potency [7]
active: Potency [5] 6.45 µM
